According to PubChem BioAssay (NCATS):
Records with an inconclusive call do not appear. The source made the active and inactive calls. Unless noted, calls come from the whole dose curve; as a rule, active = well fitted curve in the direction sought with a large enough effect; inconclusive = small, poorly fitted or top-dose-only effect, or another doubt; inactive = no such curve, though single readings can be large; an effect the other way counts as inactive or inconclusive.

Legend:
[1] = Counterscreen for APE1 Inhibitors: Fluorescent Dye Displacement Validation Assay (AID 1707);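 note: plate controls were ThO with dsDNA and no compound for no effect and ThO without dsDNA for full effect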
How it was run: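 Thiazole Orange (250 nM) bound to 50 nM TAMRA-labelled dsDNA with tetrahydrofuran abasic site; displacement by DNA-binding compounds lowers fluorescence. Buffer 50 mM Tris-HCl pH 7.5, 50 mM NaCl, 2 mM MgCl2, 0.01% Tween-20; endpoint read at 480/540 nm.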

[2] = biological target: Endonuclease 4 (Escherichia coli (strain K12)) (UniProt P0A6C1); assay: Counterscreen for APE1 Inhibitors: qHTS Validation Assay for Inhibitors of Endonuclease IV (AID 1708); note: % is set by controls: 0 for no effect and ±100 for the full control effect
How it was run: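 2 nM enzyme was preincubated with compounds for 15 min at room temperature in 50 mM Tris-HCl pH 7.5, 50 mM NaCl, 2 mM MgCl2, 1 mM DTT, 0.01% Tween-20. 50 nM THF-abasic TAMRA/BHQ-2 duplex substrate started the reaction.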

[3] = qHTS for differential inhibitors of proliferation of Plasmodium falciparum line 7G8 (AID 1815);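 note: parasite growth measured after three days of incubation; plate controls were vehicle wells for no effect and reference inhibitor wells for full effect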
[4] = qHTS for differential inhibitors of proliferation of Plasmodium falciparum line GB4 (AID 1816); conditions: Potency: Plasmodium falciparum GB4 proliferation inhibition;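 note: parasite growth measured after 72 h incubation; 0% = vehicle DMSO and -100% = reference inhibitor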
[5] = qHTS for differential inhibitors of proliferation of Plasmodium falciparum line 3D7 (AID 1876);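 note: parasite growth measured after three days of culture; 0% = vehicle wells and -100% = reference inhibitor wells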
[6] = qHTS for differential inhibitors of proliferation of Plasmodium falciparum line D10 (AID 1877);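 note: parasites grown with compound for 72 h before DNA staining; plate controls were vehicle wells for no effect and reference inhibitor wells for full effect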
[7] = qHTS for differential inhibitors of proliferation of Plasmodium falciparum line Dd2 (AID 1882); conditions: Potency: Plasmodium falciparum Dd2 proliferation inhibition;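 note: series mostly up to about 29 µM; compound exposure of 72 h on infected erythrocytes; plate controls were DMSO vehicle for no effect and 0.29 µM artemisinin for full effect; nearly all actives have a fitted effect of over 65% in size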
How it was run: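 SYBR Green I DNA fluorescence read-out, ex 485/em 535 nm. Signals were normalized to 0.29 uM artemisinin and DMSO wells, then corrected using vehicle-only plates flanking each stack. Parasite growth ran 72 h in erythrocytes before lysis.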

[8] = qHTS for differential inhibitors of proliferation of Plasmodium falciparum line W2 (AID 1883); conditions: Potency: Plasmodium falciparum W2 proliferation inhibition;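 note: parasites grown with compound for 72 h before lysis and staining; 0% = vehicle wells and -100% = control inhibitor wells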
[9] = qHTS for differential inhibitors of proliferation of Plasmodium falciparum line HB3 (AID 1886); conditions: Potency: Plasmodium falciparum HB3 proliferation inhibition;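 note: parasites grown with compound for 72 h before SYBR Green readout; plate controls were vehicle for no effect and reference inhibitor for full effect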
[10] = biological target: ATP-dependent DNA helicase Q1 (Homo sapiens) (UniProt P46063); assay: qHTS Validation Assay for Inhibitors of RecQ-Like Dna Helicase 1 (RECQ1) (AID 2353);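 note: plate controls were DMSO vehicle for no effect and enzyme-free control for full effect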
How it was run: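 50 nM RECQ1T1 preincubated 15 min with compound in Tris pH 8.0 buffer with MgCl2, DTT, Tween-20 and 2.5 ug/ml poly(dI-dC); started with 200 nM TAMRA/BHQ-2 forked duplex and 2 mM ATP. Unwinding read as fluorescence (525/598 nm), two reads 2 h apart.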

[11] = Quantitative high throughput screen for delayed death inhibitors of the malarial parasite plastid, 96 hour incubation (AID 488745); note: series mostly up to about 29 µM; % is set by controls: 0 for no effect and ±100 for the full control effect; nearly all actives have a fitted effect of over 70% in size
How it was run: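 P. falciparum carrying an integrated firefly luciferase reporter, grown in erythrocytes (2% hematocrit, 0.1% parasitemia final) in RPMI 1640/0.5% Albumax, was exposed to compound for 96 h (two generations) at 37 C, 5% CO2. Luminescence decrease indicated growth inhibition.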

[12] = Quantitative high throughput screen for delayed death inhibitors of the malarial parasite plastid, 48 hour incubation (AID 488752); note: % is set by controls: 0 for no effect and ±100 for the full control effect; nearly all actives have a fitted effect of over 65% in size
How it was run: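 Erythrocytes infected with P. falciparum carrying an integrated firefly luciferase reporter (2% hematocrit, 0.1% parasitemia final) were exposed to compounds in RPMI 1640/0.5% Albumax for 48 h at 37 C, 5% CO2. Growth inhibition was scored as reduced luminescence.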

[13] = biological target: M-phase phosphoprotein 8 (Homo sapiens) (UniProt Q99549); assay: qHTS Validation Assay for Inhibitors for MPP8 Chromodomain Interactions with Methylated Histone Tails (AID 488949);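 note: AlphaScreen signal from MPP8 chromodomain bound to biotinylated H3K9me3 peptide; top concentration of the series differs between compounds; % is set by controls: 0 for no effect and ±100 for the full control effect; nearly all actives have a fitted effect of over 55% in size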
How it was run: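 MPP8 (50 nM) was preincubated with biotinylated H3(1-18)K9me3 peptide (50 nM) in PBS pH 7.4, 0.01% Tween-20 for 30 min at room temperature, then with compounds for 30 min; binding was detected by AlphaScreen.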

[14] = biological target: Transient receptor potential cation channel subfamily V member 1 (Homo sapiens) (UniProt Q8NER1); assay: HTS Assay for Compounds that Act as Enhancers of the Vanilloid Receptor 1 (AID 488979); note: 0% is about no effect
How it was run: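 TRPV1-expressing cells loaded with Fluo-8 calcium dye; compounds added and calcium influx read kinetically for 3 min (agonist phase), then capsaicin at EC20 added and read 2 min more for enhancement. Fluorescence ex 480/em 520 nm.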

[15] = biological target: Thyrotropin receptor (Homo sapiens) (UniProt P16473); assay: qHTS Assay for Antagonists of the Thyroid Stimulating Hormone Receptor (AID 488980); note: series mostly up to about 58 µM; 0% is about no effect
How it was run: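 HEK293 cells transfected with human TSHR, suspended in HEPES-buffered HBSS with 70 uM RO 20-1724, were treated with compounds plus TSH at EC80 (4 nM final). cAMP was measured by competitive HTRF (cryptate anti-cAMP antibody, cAMP-d2 acceptor).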

[16] = biological target: Thyrotropin-releasing hormone receptor (Homo sapiens) (UniProt P34981); assay: qHTS for Small Molecule Agonists and Allosteric Enhancers of Human TRH Receptor: Validation Screen for Agonists (AID 493127;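 active = calcium activation more than 3 SD above the typical response in the agonist read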;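 note: intracellular calcium rise by fluo-8 fluorescence before TRH EC20 addition; 0% is about no effect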); conditions: TRH receptor agonist cell assay; at 2 µM; active compounds read high
How it was run: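 TRHR-expressing cells were plated overnight in serum-containing medium, then loaded with fluo-8 calcium dye at room temperature for 30 min–1.5 h. After a 10 s baseline, compound was pin-transferred and calcium fluorescence (ex 480/em 530) read kinetically for agonist response.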

[17] = Validation screen for small molecules that induce DNA re-replication in SW480 colon adenocarcinoma cells (AID 504364); note: 0% is about no effect
How it was run: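 SW480 cells seeded at 250 per well were exposed to compound or DMSO for 48 hr at 37 C, 5% CO2, then stained with Hoechst for 40 min. DNA content per nucleus was imaged (405 nm ex, 500-530 nm em).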

[18] = biological target: Voltage-gated inwardly rectifying potassium channel KCNH2 (Homo sapiens) (UniProt Q12809); assay: qHTS Assay for Small Molecule Inhibitors of the Human hERG Channel Activity (AID 588834);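 note: top concentration of the series differs between compounds; % is set by controls: 0 for no effect and ±100 for the full control effect; lower thallium flux fluorescence means stronger hERG block; nearly all actives have a fitted effect of over 50% in size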
How it was run: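 U2OS cells transduced with hERG via BacMam (MOI ~100), plated 2000/well, loaded with FluxOR thallium dye, compound ~10 min, then stimulation buffer; fluorescence decrease read kinetically; AC50 from Hill fits.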

[19] = test system: Zika virus NS2B-NS3 protease; assay: Primary screen GU AMC qHTS for Zika virus inhibitors (AID 1347154);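 note: 0% = no-inhibitor control and -100% = no-enzyme control; nearly all actives have a fitted effect of over 70% in size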
How it was run: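 Unlinked Zika NS2B hydrophilic domain/NS3 protease domain noncovalent complex (25 nM final) in 10 mM Tris-HCl pH 8.0, 0.01% Tween 20, with AMC peptide substrate. Fluorescence (ex 340, em 450 nm) change over 15 min, room temperature; percent inhibition fitted to 4-parameter Hill equation.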

[20] = Primary qHTS for small molecule stabilizers of the endoplasmic reticulum resident proteome: Secreted ER Calcium Modulated Protein (SERCaMP) assay (AID 1508630); note: % is set by controls: 0 for no effect and ±100 for the full control effect
How it was run: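 GLuc-SERCaMP-expressing SH-SY5Y cells, pretreated 16 h with compound, are challenged with thapsigargin to empty ER calcium stores; after 4 h, coelenterazine is added directly to the medium and luminescence is imaged.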

Sequence of Thyrotropin-releasing hormone receptor (Homo sapiens) (P34981 whole entry, looked up): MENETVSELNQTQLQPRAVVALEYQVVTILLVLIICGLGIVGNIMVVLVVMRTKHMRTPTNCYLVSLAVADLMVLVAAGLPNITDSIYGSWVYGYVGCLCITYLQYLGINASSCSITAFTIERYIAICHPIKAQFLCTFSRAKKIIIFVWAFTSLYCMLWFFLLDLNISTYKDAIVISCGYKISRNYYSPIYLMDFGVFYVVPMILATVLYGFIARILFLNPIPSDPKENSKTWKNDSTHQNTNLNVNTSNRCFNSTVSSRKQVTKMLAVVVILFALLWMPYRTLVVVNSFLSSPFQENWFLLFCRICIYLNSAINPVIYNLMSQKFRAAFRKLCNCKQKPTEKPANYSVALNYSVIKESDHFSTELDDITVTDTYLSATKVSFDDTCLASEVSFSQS
Sequence of Voltage-gated inwardly rectifying potassium channel KCNH2 (Homo sapiens) (Q12809 whole entry, looked up): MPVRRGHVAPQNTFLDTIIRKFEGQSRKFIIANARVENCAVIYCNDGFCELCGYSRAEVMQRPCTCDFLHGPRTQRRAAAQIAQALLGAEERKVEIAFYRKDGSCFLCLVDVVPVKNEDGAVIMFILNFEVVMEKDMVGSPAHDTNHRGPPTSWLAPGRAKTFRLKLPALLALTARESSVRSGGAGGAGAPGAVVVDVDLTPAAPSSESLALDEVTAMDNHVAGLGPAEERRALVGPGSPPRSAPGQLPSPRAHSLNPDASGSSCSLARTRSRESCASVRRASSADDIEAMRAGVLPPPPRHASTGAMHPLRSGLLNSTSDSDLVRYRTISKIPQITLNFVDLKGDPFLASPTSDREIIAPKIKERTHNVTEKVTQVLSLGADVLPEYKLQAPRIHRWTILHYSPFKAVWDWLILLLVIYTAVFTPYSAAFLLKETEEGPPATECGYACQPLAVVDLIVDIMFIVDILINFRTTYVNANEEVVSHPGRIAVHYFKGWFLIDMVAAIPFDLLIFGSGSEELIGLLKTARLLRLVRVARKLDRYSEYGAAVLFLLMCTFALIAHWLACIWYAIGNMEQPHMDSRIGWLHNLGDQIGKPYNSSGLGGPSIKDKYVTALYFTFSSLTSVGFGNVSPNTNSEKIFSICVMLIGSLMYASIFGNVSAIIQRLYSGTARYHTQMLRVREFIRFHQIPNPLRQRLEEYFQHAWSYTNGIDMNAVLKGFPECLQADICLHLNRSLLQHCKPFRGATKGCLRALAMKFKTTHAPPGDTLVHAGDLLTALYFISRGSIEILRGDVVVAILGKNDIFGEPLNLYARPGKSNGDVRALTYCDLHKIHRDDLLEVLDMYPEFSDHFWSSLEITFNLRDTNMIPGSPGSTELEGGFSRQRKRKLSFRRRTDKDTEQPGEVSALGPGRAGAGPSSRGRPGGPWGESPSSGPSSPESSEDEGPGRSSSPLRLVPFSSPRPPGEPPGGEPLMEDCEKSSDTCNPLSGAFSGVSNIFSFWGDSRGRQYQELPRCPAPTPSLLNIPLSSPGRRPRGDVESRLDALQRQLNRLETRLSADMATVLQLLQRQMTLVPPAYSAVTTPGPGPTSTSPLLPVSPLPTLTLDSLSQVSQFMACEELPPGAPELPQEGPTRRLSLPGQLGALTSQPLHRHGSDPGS
Sequence of Thyrotropin receptor (Homo sapiens) (P16473 whole entry, looked up): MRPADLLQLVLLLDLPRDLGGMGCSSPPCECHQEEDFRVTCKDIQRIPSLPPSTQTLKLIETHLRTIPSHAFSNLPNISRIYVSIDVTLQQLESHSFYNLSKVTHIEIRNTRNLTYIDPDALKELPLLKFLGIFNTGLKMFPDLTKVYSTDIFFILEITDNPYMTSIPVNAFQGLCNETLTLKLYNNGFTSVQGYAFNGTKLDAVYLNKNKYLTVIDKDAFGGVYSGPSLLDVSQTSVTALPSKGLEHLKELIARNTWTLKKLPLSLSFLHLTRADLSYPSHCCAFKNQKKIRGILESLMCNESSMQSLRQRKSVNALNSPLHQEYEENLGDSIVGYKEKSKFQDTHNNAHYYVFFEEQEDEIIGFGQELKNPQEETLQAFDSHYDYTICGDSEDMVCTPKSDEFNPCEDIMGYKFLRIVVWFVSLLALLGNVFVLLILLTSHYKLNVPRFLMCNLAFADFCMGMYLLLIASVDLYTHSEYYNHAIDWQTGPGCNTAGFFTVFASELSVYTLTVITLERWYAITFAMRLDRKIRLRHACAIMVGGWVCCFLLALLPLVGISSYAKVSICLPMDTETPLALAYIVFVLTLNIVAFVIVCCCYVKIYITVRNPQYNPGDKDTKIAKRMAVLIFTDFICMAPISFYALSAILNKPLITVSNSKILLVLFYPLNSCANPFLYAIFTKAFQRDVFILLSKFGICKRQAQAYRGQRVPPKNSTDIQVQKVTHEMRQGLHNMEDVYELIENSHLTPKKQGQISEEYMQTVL
Sequence of Transient receptor potential cation channel subfamily V member 1 (Homo sapiens) (Q8NER1 whole entry, looked up): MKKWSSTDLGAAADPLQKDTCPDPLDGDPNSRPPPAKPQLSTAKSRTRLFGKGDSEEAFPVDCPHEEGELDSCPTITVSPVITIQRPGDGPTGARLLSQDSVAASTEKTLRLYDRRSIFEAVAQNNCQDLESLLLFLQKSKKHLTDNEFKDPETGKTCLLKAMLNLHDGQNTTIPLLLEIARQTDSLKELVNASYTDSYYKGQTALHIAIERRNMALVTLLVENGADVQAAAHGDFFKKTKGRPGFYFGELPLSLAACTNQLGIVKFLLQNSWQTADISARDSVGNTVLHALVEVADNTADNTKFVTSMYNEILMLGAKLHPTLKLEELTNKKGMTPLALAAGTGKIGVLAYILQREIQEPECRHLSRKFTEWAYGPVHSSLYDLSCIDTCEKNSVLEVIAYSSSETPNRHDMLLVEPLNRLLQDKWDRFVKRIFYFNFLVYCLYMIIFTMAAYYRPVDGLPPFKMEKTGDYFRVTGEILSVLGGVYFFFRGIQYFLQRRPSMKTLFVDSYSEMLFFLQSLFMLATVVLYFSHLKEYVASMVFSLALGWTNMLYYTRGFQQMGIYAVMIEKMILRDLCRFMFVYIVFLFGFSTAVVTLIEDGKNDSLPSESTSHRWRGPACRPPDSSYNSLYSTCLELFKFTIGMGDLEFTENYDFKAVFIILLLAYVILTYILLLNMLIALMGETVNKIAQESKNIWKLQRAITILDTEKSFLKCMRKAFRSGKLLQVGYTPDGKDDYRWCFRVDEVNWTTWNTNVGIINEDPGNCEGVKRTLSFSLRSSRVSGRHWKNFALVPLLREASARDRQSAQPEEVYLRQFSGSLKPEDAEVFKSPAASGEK
Sequence of ATP-dependent DNA helicase Q1 (Homo sapiens) (P46063 whole entry, looked up): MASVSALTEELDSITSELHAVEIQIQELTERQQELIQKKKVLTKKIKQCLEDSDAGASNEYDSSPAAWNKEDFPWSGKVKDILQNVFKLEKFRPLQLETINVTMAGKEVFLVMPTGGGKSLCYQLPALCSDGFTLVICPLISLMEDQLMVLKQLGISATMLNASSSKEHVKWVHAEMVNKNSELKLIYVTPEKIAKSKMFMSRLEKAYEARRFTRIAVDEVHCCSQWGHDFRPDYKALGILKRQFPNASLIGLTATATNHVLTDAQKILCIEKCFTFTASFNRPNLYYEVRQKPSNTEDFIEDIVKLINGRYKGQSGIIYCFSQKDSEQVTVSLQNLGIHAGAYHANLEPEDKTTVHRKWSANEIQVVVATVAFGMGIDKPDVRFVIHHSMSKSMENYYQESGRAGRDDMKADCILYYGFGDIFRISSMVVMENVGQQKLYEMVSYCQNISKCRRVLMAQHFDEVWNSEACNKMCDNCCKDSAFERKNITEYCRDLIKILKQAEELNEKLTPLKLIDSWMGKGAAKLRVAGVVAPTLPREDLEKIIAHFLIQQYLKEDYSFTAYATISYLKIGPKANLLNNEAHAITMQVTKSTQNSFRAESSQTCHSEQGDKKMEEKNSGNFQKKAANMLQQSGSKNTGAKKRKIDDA
Sequence of M-phase phosphoprotein 8 (Homo sapiens) (Q99549 whole entry, looked up): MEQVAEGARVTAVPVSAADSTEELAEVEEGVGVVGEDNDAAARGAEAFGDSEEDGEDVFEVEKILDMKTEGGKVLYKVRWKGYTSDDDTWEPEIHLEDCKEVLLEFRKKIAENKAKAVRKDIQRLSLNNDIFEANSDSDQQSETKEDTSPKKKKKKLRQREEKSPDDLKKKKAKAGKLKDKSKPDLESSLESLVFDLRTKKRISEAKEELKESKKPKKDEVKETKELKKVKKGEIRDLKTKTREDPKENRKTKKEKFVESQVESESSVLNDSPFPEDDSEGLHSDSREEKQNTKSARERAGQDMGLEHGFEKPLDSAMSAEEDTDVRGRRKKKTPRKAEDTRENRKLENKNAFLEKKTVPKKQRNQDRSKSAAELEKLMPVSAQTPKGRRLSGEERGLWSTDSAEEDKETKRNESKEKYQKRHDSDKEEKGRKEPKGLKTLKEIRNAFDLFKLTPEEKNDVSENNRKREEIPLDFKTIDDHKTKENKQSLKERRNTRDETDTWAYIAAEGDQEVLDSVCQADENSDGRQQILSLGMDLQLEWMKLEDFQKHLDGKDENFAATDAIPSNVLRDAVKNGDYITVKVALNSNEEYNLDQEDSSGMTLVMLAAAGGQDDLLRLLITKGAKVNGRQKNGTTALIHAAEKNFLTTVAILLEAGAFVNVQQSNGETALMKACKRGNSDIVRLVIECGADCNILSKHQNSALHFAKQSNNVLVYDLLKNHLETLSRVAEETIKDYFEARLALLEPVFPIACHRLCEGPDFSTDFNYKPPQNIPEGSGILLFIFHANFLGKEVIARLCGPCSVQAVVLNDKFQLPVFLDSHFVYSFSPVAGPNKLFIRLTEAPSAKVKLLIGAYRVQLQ

CCCn1c(=O)c2[nH]c(-c3ccc(OCC(=O)Nc4ccc(C#N)cc4)cc3)nc2n(CCC)c1=O
inactive: Potency [1] | Potency [2] | Potency [3] | Potency [4] | Potency [5] | Potency [6] | Potency [7] | Potency [8] | Potency [9] | Potency [10] | Potency [11] | Potency [12] | Potency [13] | outcome [14] | outcome [15] | activation [16] 0.938% | outcome [17] | Potency [18] | Potency [19] | Potency [20]
